# From PubChem BioAssay (NCI)
# Compounds without any hit were thinned out: in the full panel of roughly 79,000, 15% have a hit. Values without a mark were called inactive. Active and inactive are the calls of the source. Cut-off read from the data, not from the text of the source: active = growth inhibition above about 70%; inactive = the rest.
# Assays:
# [1] = NCI Yeast Anticancer Drug Screen. Data for the rad52 strain (AID 147);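 note: 0% = growth of vehicle-treated control cultures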; details: S. cerevisiae rad52 mutant growth inhibition, stronger effect = higher value
# Procedure, shortened: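 Genetically altered yeast (DNA damage repair defect) treated with compound; inhibition calculated relative to vehicle.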
# [2] = NCI Yeast Anticancer Drug Screen. Data for the wt1 strain (AID 149);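 note: 0% = growth of vehicle-treated wt1 cultures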; details: S. cerevisiae wt1 strain (SPY 50644) growth inhibition, stronger effect = higher value
# Procedure, shortened: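 Readout: yeast growth inhibition, normalised to vehicle controls, in the wt1 strain exposed to test compounds.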
# [3] = NCI Yeast Anticancer Drug Screen. Data for the rad50EPP+ strain (AID 151);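 note: 0% = growth of vehicle-treated control cultures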; details: S. cerevisiae rad50 mutant strain, stronger effect = higher value
# Procedure, shortened: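 Strain rad50EPP+; compound exposure; % growth inhibition vs vehicle.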
# [4] = NCI Yeast Anticancer Drug Screen. Data for the mgt1 strain (AID 153); details: S. cerevisiae mgt1 mutant growth inhibition, stronger effect = higher value
# Procedure, shortened: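 Read-out: yeast growth inhibition vs vehicle control. Strain mgt1, drawn from a panel altered in DNA damage repair or cell cycle control.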
# [5] = NCI Yeast Anticancer Drug Screen. Data for the rad50 strain (AID 155);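 note: 0% = growth of vehicle-only cultures of the same strain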; details: S. cerevisiae rad50 strain growth inhibition, stronger effect = higher value
# Procedure, shortened: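 Compounds were tested on a yeast strain with an engineered DNA damage repair alteration; the reported value is growth inhibition normalised to vehicle treatment.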
# [6] = NCI Yeast Anticancer Drug Screen. Data for the mec2-1 strain (AID 157); details: S. cerevisiae mec2-1 strain, stronger effect = higher value
# Procedure, shortened: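 Cells of the genetically defined mec2-1 yeast strain are incubated with test compound. Inhibition of growth is calculated against vehicle-treated controls.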
# [7] = NCI Yeast Anticancer Drug Screen. Data for the rad14 strain (AID 159);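 note: 0% = growth of vehicle-treated control cultures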; details: S. cerevisiae rad14 strain growth inhibition, stronger effect = higher value
# Procedure, shortened: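 Compound-treated yeast with a defined DNA-repair lesion; growth inhibition normalised to vehicle-treated cultures.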
# [8] = NCI Yeast Anticancer Drug Screen. Data for the sgs1 mgt1 strain (AID 161);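 note: 0% = growth of cultures given vehicle only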; details: S. cerevisiae sgs1 mgt1 strain, stronger effect = higher value
# Procedure, shortened: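 Mutant yeast exposed to compound; growth scored against vehicle-only wells.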
# [9] = NCI Yeast Anticancer Drug Screen. Data for the CLN2oe strain (AID 163);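 note: 0% = growth of vehicle-only control cultures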; details: S. cerevisiae CLN2oe strain, stronger effect = higher value
# Procedure, shortened: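 Strain altered in cell-cycle control, incubated with compound; growth compared to solvent-treated controls.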
# [10] = NCI Yeast Anticancer Drug Screen. Data for the cln2 rad14 strain (AID 165);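 note: 0% = growth equal to vehicle treated cultures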; details: S. cerevisiae cln2 rad14 strain, stronger effect = higher value
# Procedure, shortened: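 The screen exposed genetically defined yeast (cln2 rad14) to test compounds and scored growth inhibition relative to vehicle-treated controls.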
# [11] = NCI Yeast Anticancer Drug Screen. Data for the bub3 strain (AID 167); details: S. cerevisiae bub3 mutant strain, stronger effect = higher value
# Procedure, shortened: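 Growth of a checkpoint-deficient yeast mutant is measured after compound exposure. Values represent inhibition relative to vehicle.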
# [12] = NCI Yeast Anticancer Drug Screen. Data for the wt2 strain (AID 169);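 note: 0% = growth of vehicle-treated yeast cultures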; details: S. cerevisiae wt2 strain growth inhibition, stronger effect = higher value
# Procedure, shortened: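 Steps: yeast strain treated with compound; growth recorded; inhibition calculated relative to cultures given vehicle alone.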
# [13] = NCI Yeast Anticancer Drug Screen. Data for the mlh1 strain (AID 171);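 note: 0% = growth of vehicle-treated control cultures of the same strain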; details: S. cerevisiae mlh1 strain growth inhibition, stronger effect = higher value
# Procedure, shortened: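 Yeast screen: mutant strain plus compound, growth scored against vehicle control wells.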
# [14] = NCI Yeast Anticancer Drug Screen. Data for the sgs1 strain (AID 173);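 note: 0% = growth of vehicle-only control cultures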; details: S. cerevisiae sgs1 mutant, stronger effect = higher value
# Procedure, shortened: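 Inhibition of yeast growth served as the measure. The mutant strain was treated with each compound, and growth was normalised to cultures receiving vehicle alone.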
# [15] = NCI Yeast Anticancer Drug Screen. Data for the mlh1 rad18 strain (AID 175); details: S. cerevisiae mlh1 rad18 strain growth inhibition, stronger effect = higher value
# Procedure, shortened: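 Compound-treated yeast growth, normalised to vehicle controls. Strain bears defined DNA repair mutations.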
# [16] = NCI Yeast Anticancer Drug Screen. Data for the rad18 strain (AID 177); details: S. cerevisiae rad18 mutant growth inhibition, stronger effect = higher value
# Procedure, shortened: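 Inhibition values reflect reduced yeast growth compared with vehicle-treated controls, using a strain engineered with a DNA damage repair defect.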
# [17] = at 5.0 µM (retest, dose inferred, filed as 0.5)
# [18] = at 50.0 µM (retest, dose inferred, filed as 5.0)
smiles,measurement,setting,value
C[CH2][Sn]([CH2]C)([O]C(=O)C(OC(C)=O)c1ccccc1)[O]C(=O)C(OC(C)=O)c1ccccc1 (stereo unspecified),growth inhibition,[1]; at 1.2 µM,3%
same,growth inhibition,[1]; at 3.7 µM,3%
same,growth inhibition,[1]; at 11.0 µM,15%
same,growth inhibition,[1]; at 33.0 µM,71% (active)
same,growth inhibition,[1]; at 100.0 µM,92% (active)
same,growth inhibition,[2]; at 1.2 µM,0%
same,growth inhibition,[2]; at 3.7 µM,0%
same,growth inhibition,[2]; at 11.0 µM,5%
same,growth inhibition,[2]; at 33.0 µM,47%
same,growth inhibition,[2]; at 100.0 µM,91% (active)
same,growth inhibition,[3]; at 1.2 µM,0%
same,growth inhibition,[3]; at 3.7 µM,2%
same,growth inhibition,[3]; at 11.0 µM,7%
same,growth inhibition,[3]; at 33.0 µM,9%
same,growth inhibition,[3]; at 100.0 µM,9%
same,growth inhibition,[4]; at 1.2 µM,0%
same,growth inhibition,[4]; at 3.7 µM,0%
same,growth inhibition,[4]; at 11.0 µM,4%
same,growth inhibition,[4]; at 33.0 µM,49%
same,growth inhibition,[4]; at 100.0 µM,93% (active)
same,growth inhibition,[5]; at 1.2 µM,-4%
same,growth inhibition,[5]; at 3.7 µM,4%
same,growth inhibition,[5]; [17],13%
same,growth inhibition,[5]; at 11.0 µM,-2%
same,growth inhibition,[5]; at 33.0 µM,67%
same,growth inhibition,[5]; [18],25%
same,growth inhibition,[5]; at 50.0 µM,37.7%
same,growth inhibition,[5]; at 100.0 µM,91% (active)
same,growth inhibition,[6]; at 1.2 µM,1%
same,growth inhibition,[6]; at 3.7 µM,5%
same,growth inhibition,[6]; [17],-13%
same,growth inhibition,[6]; at 11.0 µM,14%
same,growth inhibition,[6]; at 33.0 µM,65%
same,growth inhibition,[6]; [18],6%
same,growth inhibition,[6]; at 50.0 µM,35.1%
same,growth inhibition,[6]; at 100.0 µM,91% (active)
same,growth inhibition,[7]; at 1.2 µM,-2%
same,growth inhibition,[7]; at 3.7 µM,-3%
same,growth inhibition,[7]; at 11.0 µM,2%
same,growth inhibition,[7]; at 33.0 µM,14%
same,growth inhibition,[7]; at 100.0 µM,57%
same,growth inhibition,[8]; [17],7%
same,growth inhibition,[8]; [18],10%
same,growth inhibition,[8]; at 50.0 µM,20.5%
same,growth inhibition,[9]; at 1.2 µM,-15%
same,growth inhibition,[9]; at 3.7 µM,-3%
same,growth inhibition,[9]; at 11.0 µM,4%
same,growth inhibition,[9]; at 33.0 µM,47%
same,growth inhibition,[9]; at 100.0 µM,90% (active)
same,growth inhibition,[10]; [17],8%
same,growth inhibition,[10]; [18],44%
same,growth inhibition,[10]; at 50.0 µM,-23.2%
same,growth inhibition,[11]; at 1.2 µM,1%
same,growth inhibition,[11]; at 3.7 µM,4%
same,growth inhibition,[11]; [17],-13%
same,growth inhibition,[11]; at 11.0 µM,12%
same,growth inhibition,[11]; at 33.0 µM,53%
same,growth inhibition,[11]; [18],54%
same,growth inhibition,[11]; at 50.0 µM,54.4%
same,growth inhibition,[11]; at 100.0 µM,88% (active)
same,growth inhibition,[12]; at 1.2 µM,-1%
same,growth inhibition,[12]; at 3.7 µM,-2%
same,growth inhibition,[12]; at 11.0 µM,1%
same,growth inhibition,[12]; at 33.0 µM,57%
same,growth inhibition,[12]; at 100.0 µM,93% (active)
same,growth inhibition,[13]; at 1.2 µM,1%
same,growth inhibition,[13]; at 3.7 µM,0%
same,growth inhibition,[13]; at 11.0 µM,4%
same,growth inhibition,[13]; at 33.0 µM,47%
same,growth inhibition,[13]; at 100.0 µM,93% (active)
same,growth inhibition,[14]; at 1.2 µM,-1%
same,growth inhibition,[14]; at 3.7 µM,4%
same,growth inhibition,[14]; at 11.0 µM,15%
same,growth inhibition,[14]; at 33.0 µM,78% (active)
same,growth inhibition,[14]; at 100.0 µM,94% (active)
same,growth inhibition,[15]; [17],2%
same,growth inhibition,[15]; [18],10%
same,growth inhibition,[15]; at 50.0 µM,18.4%
same,growth inhibition,[16]; at 1.2 µM,4%
same,growth inhibition,[16]; at 3.7 µM,16%
same,growth inhibition,[16]; at 11.0 µM,37%
same,growth inhibition,[16]; at 33.0 µM,77% (active)
same,growth inhibition,[16]; at 100.0 µM,92% (active)
CC1(Cl)CC(O)C2(CC1Br)C1(C)OC1C1OC1(Br)C2(C)C (stereo unspecified),growth inhibition,[1]; at 1.2 µM,14%
same,growth inhibition,[1]; at 3.7 µM,19%
same,growth inhibition,[1]; at 11.0 µM,31%
same,growth inhibition,[1]; at 33.0 µM,66%
same,growth inhibition,[1]; at 100.0 µM,98% (active)
same,growth inhibition,[2]; at 1.2 µM,1%
same,growth inhibition,[2]; at 3.7 µM,-20%
same,growth inhibition,[2]; at 11.0 µM,-2%
same,growth inhibition,[2]; at 33.0 µM,60%
same,growth inhibition,[2]; at 100.0 µM,98% (active)
same,growth inhibition,[3]; at 1.2 µM,-9%
same,growth inhibition,[3]; at 3.7 µM,-12%
same,growth inhibition,[3]; at 11.0 µM,-21%
same,growth inhibition,[3]; at 33.0 µM,2%
same,growth inhibition,[3]; at 100.0 µM,73% (active)
same,growth inhibition,[4]; at 1.2 µM,-18%
same,growth inhibition,[4]; at 3.7 µM,-14%
same,growth inhibition,[4]; at 11.0 µM,-1%
same,growth inhibition,[4]; at 33.0 µM,74% (active)
same,growth inhibition,[4]; at 100.0 µM,98% (active)
same,growth inhibition,[5]; at 1.2 µM,-8%
same,growth inhibition,[5]; at 3.7 µM,-12%
same,growth inhibition,[5]; [17],12%
same,growth inhibition,[5]; at 11.0 µM,1%
same,growth inhibition,[5]; at 33.0 µM,73% (active)
same,growth inhibition,[5]; [18],79% (active)
same,growth inhibition,[5]; at 50.0 µM,62.6%
same,growth inhibition,[5]; at 100.0 µM,97% (active)
same,growth inhibition,[6]; at 1.2 µM,-29%
same,growth inhibition,[6]; at 3.7 µM,-21%
same,growth inhibition,[6]; [17],0%
same,growth inhibition,[6]; at 11.0 µM,-23%
same,growth inhibition,[6]; at 33.0 µM,39%
same,growth inhibition,[6]; [18],53%
same,growth inhibition,[6]; at 50.0 µM,59.2%
same,growth inhibition,[6]; at 100.0 µM,98% (active)
same,growth inhibition,[7]; at 1.2 µM,-18%
same,growth inhibition,[7]; at 3.7 µM,-14%
same,growth inhibition,[7]; at 11.0 µM,-23%
same,growth inhibition,[7]; at 33.0 µM,61%
same,growth inhibition,[7]; at 100.0 µM,97% (active)
same,growth inhibition,[8]; [17],2%
same,growth inhibition,[8]; [18],86% (active)
same,growth inhibition,[8]; at 50.0 µM,67.8%
same,growth inhibition,[9]; at 1.2 µM,2%
same,growth inhibition,[9]; at 3.7 µM,3%
same,growth inhibition,[9]; at 11.0 µM,5%
same,growth inhibition,[9]; at 33.0 µM,31%
same,growth inhibition,[9]; at 100.0 µM,98% (active)
same,growth inhibition,[10]; [17],33%
same,growth inhibition,[10]; [18],58%
same,growth inhibition,[10]; at 50.0 µM,42.5%
same,growth inhibition,[11]; at 1.2 µM,-15%
same,growth inhibition,[11]; at 3.7 µM,1%
same,growth inhibition,[11]; [17],29%
same,growth inhibition,[11]; at 11.0 µM,1%
same,growth inhibition,[11]; at 33.0 µM,35%
same,growth inhibition,[11]; [18],89% (active)
same,growth inhibition,[11]; at 50.0 µM,73.5% (active)
same,growth inhibition,[11]; at 100.0 µM,98% (active)
same,growth inhibition,[12]; at 1.2 µM,-10%
same,growth inhibition,[12]; at 3.7 µM,-5%
same,growth inhibition,[12]; at 11.0 µM,-1%
same,growth inhibition,[12]; at 33.0 µM,62%
same,growth inhibition,[12]; at 100.0 µM,98% (active)
same,growth inhibition,[13]; at 1.2 µM,-19%
same,growth inhibition,[13]; at 3.7 µM,-22%
same,growth inhibition,[13]; at 11.0 µM,-18%
same,growth inhibition,[13]; at 33.0 µM,66%
same,growth inhibition,[13]; at 100.0 µM,97% (active)
same,growth inhibition,[14]; at 1.2 µM,-25%
same,growth inhibition,[14]; at 3.7 µM,-33%
same,growth inhibition,[14]; at 11.0 µM,-17%
same,growth inhibition,[14]; at 33.0 µM,78% (active)
same,growth inhibition,[14]; at 100.0 µM,98% (active)
same,growth inhibition,[15]; [17],-13%
same,growth inhibition,[15]; [18],80% (active)
same,growth inhibition,[15]; at 50.0 µM,62.6%
same,growth inhibition,[16]; at 1.2 µM,-15%
same,growth inhibition,[16]; at 3.7 µM,-7%
same,growth inhibition,[16]; at 11.0 µM,25%
same,growth inhibition,[16]; at 33.0 µM,76% (active)
same,growth inhibition,[16]; at 100.0 µM,98% (active)
